# Active and inactive are the calls of the source. How the source made its calls: active means hit-call score of the fitted dose curve at least 0.9, where 1 is the maximum; inactive means score below 0.9.
# Read-out: cysteine-aspartic acid protease (CASP8), CASP8 (gene 841)
# Test: LTEA_HepaRG_CASP8: Life Technologies and Expression Analysis (LTEA) Assay for cysteine-aspartic acid protease (CASP8) using HepaRG (AID 2283480)
# Conditions: mRNA level, 48 h; actives raise or lower the signal
# Procedure: LTEA_HepaRG is a cell based, multiplexed-readout assay that uses HepaRG, a human liver cell line, with measurements taken at 48 hours after chemical dosing on a 96-well plate.LTEA_HepaRG_CASP8 is one of 102 assay component(s) measured in the LTEA HepaRG cell culture assay. It is a marker of Cell proliferation, survival, death.Data from the assay component LTEA_HepaRG_CASP8 was analyzed into 1 endpoint. This assay endpoint, LTEA_HepaRG_CASP8, was analyzed with bidirectional fitting relative to DMSO as the negative control and baseline of activity. Using a type of inducible reporter, measures of mRNA induction for gain or loss-of-signal activity can be used to understand regulation of transcription factor activity. To generalize the intended target to other relatable targets, this assay endpoint is annotated to the protease intended target family, where the subfamily is cysteine protease.
# A total of 1060 chemcials from the ToxCast library were tested in eight-point concentration-response experiments. Cell culture and cytotoxicity assays were conducted at Thermo Fisher Scientific's Custom Services facility (Madison, WI). A single lot of human HepaRG cells (Thermo Fisher Scientific, Frederick, MD) was used for the cell culture experiments. 96-well format collagen type I coated plates of human HepaRG cells were prepared using established methods. Briefly, cryopreserved HepaRG cells were thawed, plated at a density of approximately 100,000 cells/well in HepaRG Thaw, Plate, and General Purpose media (HPRG770, Thermo Fisher Scientific), and incubated for 48 hours. 0.5% DMSO was selected as vehicle control to balance the requisite need of DMSO in HepaRG cultures to maintain differentiation (for example, baseline metabolism, proportions of hepatocytes vs. cholangiocytes), while enabling further hepatic receptor pathway activation (for example, PXR and CAR) in response to chemical exposure. 48 hours after plating, the culture medium was replaced with HepaRG Serum-Free Incudtion Media. Cells were exposed to each test chemical in duplicate and maintained in CO2 incubators for another 48 hours. Chemical plates were thawed to room temperature and 200x concentrations of treatment groups were prepared. 8-point conentration-reponse curves were made with the highest exposure at 100 uM, followed by half-log dilutions, all in 0.5% DMSO. Each test plate contained variouse controls, induction positive controls (1mM phenobarbital), cytotoxicity positive controls ([…] aflatoxin B1), vehicle controls (0.5% DMSO), and total lysis controls (0.5% DMSO). Cell morphology images were taken using an Essen IncuCyte FLR automated microscope, with six 96-well plates imaged in about 24 minutes. Images were captured and exported and JPEG files. Spent culture media was transfered to black-well plates for the LDH assay, and remaining media was sorted at -80 C for later use. Cells were treated with RLT buffer and frozen until shipped for gene expression analysis. Total RNA was isolated from the cell suspension in 75 uL of Buffer RLT (Qiagen, Germantown, MD 20874) by Quintiles/Expression Analysis (Durham, NC) using a custom isolation procedure. Total RNA from each plate well was transferred to a preamplification plate. Fluidigm's 96.96 Dynamic ArrayTM (Fluidigm, Amsterdam, the Netherlands) technology was used for gene expression analyses by quantitative reverse transcription polymerase chain reaction (qRT-PCR, performed by Quintiles/Expression Analysis, Durham, NC)89. Standard TaqManTM Assays (Applied Biosystems/ThermoFisher Scientific, Foster City, CA) were used to assess the expression of 93 genes selected based on their selectivity and sensitivity to important hepatic receptors known to be modulated by environmental chemicals; importance in human hepatocyte functionality; and hepatotoxicity. […]
Compound,outcome,AC50
CCOC(=O)CC(SP(=O)(OC)OC)C(=O)OCC (stereo not given),inactive,–
C[N+]1(C)CCCCC1,inactive,–
C[Si](Cn1cncn1)(c1ccc(F)cc1)c1ccc(F)cc1,inactive,–
FC(F)C(F)(F)OCC(Cn1cncn1)c1ccc(Cl)cc1Cl (stereo not given),inactive,–
CC(Oc1cccc(Cl)c1)C(=O)O (stereo not given),inactive,–
C#CCC1=C(C)C(OC(=O)C2C(C=C(C)C)C2(C)C)CC1=O (stereo not given),inactive,–
COc1ccc(C(=CC(=O)N2CCOCC2)c2ccc(Cl)cc2)cc1OC,inactive,–
CC1=NNC(=O)N(/N=C/c2cccnc2)C1,inactive,–
CSc1nnc(C(C)(C)C)c(=O)n1N,inactive,–
CCOP(=S)(OCC)OC(Cl)C(Cl)(Cl)Cl (stereo not given),inactive,–
COP(=O)(OC)OC(Br)C(Cl)(Cl)Br (stereo not given),inactive,–
CCC(=NOC/C=C/Cl)C1=C(O)CC(C2CCOCC2)CC1=O (stereo not given),inactive,–
CCOP(=O)(SC(C)CC)N1CCSC1=O (stereo not given),inactive,–
CSc1nc(NC(C)C)nc(NC(C)C)n1,inactive,–
CCCSP(=O)(OCC)SCCC,inactive,–
Cc1ccn2nc(S(=O)(=O)Nc3c(F)cccc3F)nc2n1,inactive,–
S=C1NCCN1,inactive,–
CCOP(=S)(OCC)Oc1ccc2c(C)c(Cl)c(=O)oc2c1,inactive,–
CCc1cnc(C2=NC(C)(C(C)C)C(=O)N2)c(C(=O)O)c1 (stereo not given),inactive,–
CC(C)=CC1C(C(=O)OCN2C(=O)C3=C(CCCC3)C2=O)C1(C)C (stereo not given),inactive,–

Compound,outcome,AC50
CCc1cccc(C)c1N(C(=O)CCl)C(C)COC (stereo not given),inactive,–
CN1COCN(Cc2cnc(Cl)s2)C1=N[N+](=O)[O-],inactive,–
C#CC(C)(C)NC(=O)c1cc(Cl)cc(Cl)c1,inactive,–
CN(C)NC(=O)CCC(=O)O,inactive,–
CN(C)C(=O)Nc1cccc(C(F)(F)F)c1,inactive,–
N#CSCSC#N,inactive,–
CCNc1nc(Cl)nc(NC(C)(C)C#N)n1,inactive,–
CC(=NC#N)N(C)Cc1ccc(Cl)nc1,inactive,–
O=c1ccc(=O)[nH][nH]1,inactive,–
CCC(CC)Nc1c([N+](=O)[O-])cc(C)c(C)c1[N+](=O)[O-],inactive,–
CNC(=O)ON=C(SC)C(=O)N(C)C,–,0.369 µM (active)
CCCOc1nn(C(=O)NS(=O)(=O)c2ccccc2C(=O)OC)c(=O)n1C,inactive,–
CCCSP(=O)(OCC)Oc1ccc(Br)cc1Cl (stereo not given),inactive,–
CCOC(=O)COc1cc(-c2nn(C)c(OC(F)F)c2Cl)c(F)cc1Cl,inactive,–
CCOP(=O)(NC(C)C)Oc1ccc(SC)c(C)c1 (stereo not given),inactive,–
CCOP(=S)(OCC)SCCSCC,inactive,–
CCc1cccc(CC)c1N(COC)C(=O)CCl,inactive,–
CNC(=O)Oc1cccc2c1OC(C)(C)O2,inactive,–
Nc1c(Cl)cc([N+](=O)[O-])cc1Cl,–,50 µM (active)
CC(COc1ccc(Oc2ccccc2)cc1)Oc1ccccn1 (stereo not given),inactive,–
